# Results as given in PubChem BioAssay AID449762 (Southern Research Specialized Biocontainment Screening …, 2010).
# Screen size: about 330,000 compounds; about 1,900 (0.58%) were called active. Roughly 4% stayed inconclusive and do not appear here. Only a sample is shown. Potency and affinity values are given separately. Unmarked numbers belong to inactive results. Cut-off read from the data, not from the text of the source: inconclusive = inhibition above about 70% without an active follow-up result; inactive = below that.
# Experiment: M. tuberculosis growth inhibition, HTS (AID 449762);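 note: bacterial growth assessed after seven days of incubation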
# Conditions: M. tuberculosis H37Rv growth inhibition, 7H9 media; at 25 µM; stronger effect = higher value
row,SMILES,inhibition
1,Cc1cc(NCCO)nc(-n2nc(C)cc2C)n1,1.56%
2,CCOc1ccc(Nc2cc(C)nc(N3CCOCC3)n2)cc1,-6.87%
3,Cc1occc1C(=O)Nc1nnc(C(F)(F)F)s1,-11.4%
4,C(#Cc1ccc2c(c1)COc1c3ccccc3nn1-2)c1ccccc1,-2.59%
5,C#Cc1ccc2c(c1)COc1c3ccccc3nn1-2,26.7%
6,COc1ccc(C(CNC(=O)Nc2ccc(Cl)cc2)N2CCN(C)CC2)cc1 (configuration not stated),6.3%
7,COc1cccc(NC(=O)[C@@H]2CCCN2C(=O)C2CCN(S(=O)(=O)c3ccc(C)cc3)CC2)c1,-6.02%
8,CC(C)(C)Nc1nc(N2CCCC2)nc(N2CCCC2)n1,8.96%
9,CCNc1nc(NC(C)(C)C)nc(N2CCCC2)n1,12.8%
10,O=C(COc1ccccc1Br)c1ccc2c(c1)OCO2,-8.06%
11,CC/C(=N\NC(=S)Nc1cccc(C)c1)c1ccccc1,4.58%
12,C/C(=N\NC(=S)Nc1cccc(C)c1)c1cc2ccccc2o1,67.2%
13,Cc1ccc2cc(C)c3nnc(SCC(=O)N4CCN(C(=O)c5ccco5)CC4)n3c2c1,-3.44%
14,COc1ccc(Cl)cc1NC(=O)CSc1nc(Nc2ccccc2)nc(N2CCOCC2)n1,-3.97%
15,O=C(CSc1nc(Nc2ccccc2)nc(N2CCOCC2)n1)Nc1ccccc1Cl,-2.86%
16,COc1ccccc1OCCNC(=O)C1CC(=O)N(Cc2ccc(C)cc2)C1 (configuration not stated),-0.95%
17,Cc1csc(SCC(=O)NC(=O)NCc2ccccc2)n1,-2.35%
18,O=C(NC(=S)Nc1ccc2oc(=O)ccc2c1)c1cccc(Cl)c1,5.43%
19,CC(C)(C)N=C1NC(=NC(C)(C)C)c2ccccc21,1.58%
20,Cc1ccc(NC(=O)CCc2ccc(C)o2)cc1,23.4%
21,Cc1cccc(NC(=O)CCc2ccc(C)o2)c1,-15.4%

row,SMILES,inhibition
1,CCOc1ccc(N(CC(=O)NC2CCCC2)C(=O)CCCC(=O)Nc2ccccn2)cc1,-1.21%
2,CCc1cc(C(=O)NCC2CCCO2)sc1C (configuration not stated),-1.92%
3,CC(=O)NNC(=O)c1cc2c3ccccc3n(C)c2s1,-4.02%
4,CCCNC(=O)c1cc2c3ccccc3n(C)c2s1,-14.8%
5,CCc1cc(C(=O)NNC(=O)CCN2CCN(c3ccccc3)CC2)sc1C,-4.59%
6,C/C(=N/NS(=O)(=O)c1ccc(Br)cc1)c1c[nH]c2ccccc12,2.63%
7,CCOc1ccc(CN2CCNC(=O)C2CC(=O)N(C)CC2CCOCC2)cc1 (configuration not stated),5.35%
8,COc1cc(C(=O)NCC(=O)Nc2c(C)cccc2C)ccc1OCc1ccccc1,-1.77%
9,COc1ccc(C(=O)N2CCC(n3nccc3NC(=O)C3CC3)CC2)cc1F,0.61%
10,COc1cc(/C=C2/C(=N)N3N=C(CC(=O)N4CCOCC4)SC3=NC2=O)ccc1OCc1ccccc1F,0.04%
11,Cc1ccc(S(=O)(=O)N(C)c2ccc(C(=O)N3CCC(C(N)=O)CC3)cc2)cc1,-5.27%
12,CCOC(=O)N1CCN(C(=S)NC(=O)c2cccc(OC)c2)CC1,-0.27%
13,CN(C)CCCN1C(=O)c2cccc3cccc(c23)C1=O,-1.82%
14,O=C(O)CCCN1C(=O)c2cccc3cccc(c23)C1=O,-5.41%
15,O=C1CCCC/C1=C/Nc1ccc2c(c1)OCO2,59.1%
16,O=C1/C(=C/Nc2cccc([N+](=O)[O-])c2)CCc2ccccc21,2.58%
17,Cc1cccc(C(=O)NCCc2csc(C)n2)c1,-0.44%
18,CCCCC(CC)C(=O)N1CCN(C(=O)c2ccco2)CC1 (configuration not stated),-4.92%
19,CCc1nc(Nc2ccccc2OC)c2oc3ccccc3c2n1,2.96%
20,COc1ccc(C(=O)NCc2nnc(SCC(=O)c3ccc(F)cc3)n2C)cc1OC,-0.94%
21,CC(=O)N(C1=C(N)C(=O)c2ccccc2C1=O)c1ccccc1,-1.88%

row,SMILES,inhibition
1,CC(CCc1ccccc1)NC(=O)CN(C)Cc1ccc(F)cc1 (configuration not stated),0.05%
2,CN(CC(=O)NCCc1ccc(F)cc1)Cc1ccccc1,-0.22%
3,CNC1=C(N(C(C)=O)c2ccc(Br)cc2)C(=O)c2ccccc2C1=O,-2.3%
4,CC1CCCCC12NC(=O)N(CC(=O)OCc1ccc(Br)cc1)C2=O (configuration not stated),5.76%
5,CN(C)S(=O)(=O)c1ccc(C(=O)NNC(=O)C2COc3ccccc3O2)cc1 (configuration not stated),2.93%
6,O=C(O)c1cc(N/N=C/c2ccc(OCc3ccccc3)cc2)ccc1Cl,-0.4%
7,COc1ccc(C=NOCC(=O)OCC(=O)Nc2ccc(OC)cc2)cc1,4.42%
8,CN(C(=O)CO/N=C/c1ccc(Cl)cc1)c1ccccc1,-0.18%
9,CC(C)Oc1ccc(/C(O)=C2/C(=O)C(=O)N(CCN(C)C)C2c2cccs2)cc1 (configuration not stated),4.08%
10,CCCOc1ncnc2c1[nH]c1ccc(C)cc12,6.51%
11,O=C(NCc1ccccc1)C(=O)Nc1nc(C23CC4CC(CC(C4)C2)C3)cs1,1.12%
12,O=C(NCc1ccccn1)C(=O)Nc1nc(-c2ccccc2)cs1,55.8%
13,COc1ccc(C)cc1NC(=O)C(NC(=O)c1cc(OC)c(OC)c(OC)c1)C(C)C (configuration not stated),0.19%
14,S=C(NC1CCCCCC1)NC1CCCC1,1.4%
15,COc1cc(OC)c(C(=O)NNC(=S)NC2CCCCC2)cc1OC,-2.47%
16,CCOc1ccccc1C(=O)Nc1nccs1,-0.35%
17,CCOc1cccc2cc(C(=O)Nc3cc(C)on3)c(=O)oc12,3.23%
18,CCN(CC)c1ccc(NS(=O)(=O)c2cn(C)c(=O)n(C)c2=O)c(C)c1,-6.59%
19,Cc1cc(C(=O)NNc2c(Cl)cccc2Cl)n(C(C)(C)C)n1,-6.53%
20,COc1cccc(NC(=O)C2CCN(C(=O)[C@@H]3Cc4ccccc4CN3C(=O)OC(C)(C)C)CC2)c1,2.76%
